Measurements from PubChem BioAssay (Tox21).
Records with an inconclusive call do not appear. A number with no mark means an inactive call. Calls of active or inactive are those of the source. The call rests on the fitted dose curve; in most records, active means well fitted activation curve with a large enough effect in the repeat runs; inconclusive means weak or mixed curves; inactive means no such curve, though single readings can be large or run the other way.

biological target: Aryl hydrocarbon receptor (Homo sapiens) (UniProt P35869); experiment: qHTS assay to identify small molecule that activate the aryl hydrocarbon receptor (AhR) signaling pathway (AID 743085); conditions: HepG2 AhR-luc (HG2L7.5c1), luciferase, 24 h; series mostly up to 70.3 µM; activation: at the top concentration; further: nearly all actives have a fitted effect of over 15% in size;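 on activation: HG2L7.5c1 human HepG2 liver cells with stably integrated DRE-driven firefly reporter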
Sequence (P35869 whole entry, looked up): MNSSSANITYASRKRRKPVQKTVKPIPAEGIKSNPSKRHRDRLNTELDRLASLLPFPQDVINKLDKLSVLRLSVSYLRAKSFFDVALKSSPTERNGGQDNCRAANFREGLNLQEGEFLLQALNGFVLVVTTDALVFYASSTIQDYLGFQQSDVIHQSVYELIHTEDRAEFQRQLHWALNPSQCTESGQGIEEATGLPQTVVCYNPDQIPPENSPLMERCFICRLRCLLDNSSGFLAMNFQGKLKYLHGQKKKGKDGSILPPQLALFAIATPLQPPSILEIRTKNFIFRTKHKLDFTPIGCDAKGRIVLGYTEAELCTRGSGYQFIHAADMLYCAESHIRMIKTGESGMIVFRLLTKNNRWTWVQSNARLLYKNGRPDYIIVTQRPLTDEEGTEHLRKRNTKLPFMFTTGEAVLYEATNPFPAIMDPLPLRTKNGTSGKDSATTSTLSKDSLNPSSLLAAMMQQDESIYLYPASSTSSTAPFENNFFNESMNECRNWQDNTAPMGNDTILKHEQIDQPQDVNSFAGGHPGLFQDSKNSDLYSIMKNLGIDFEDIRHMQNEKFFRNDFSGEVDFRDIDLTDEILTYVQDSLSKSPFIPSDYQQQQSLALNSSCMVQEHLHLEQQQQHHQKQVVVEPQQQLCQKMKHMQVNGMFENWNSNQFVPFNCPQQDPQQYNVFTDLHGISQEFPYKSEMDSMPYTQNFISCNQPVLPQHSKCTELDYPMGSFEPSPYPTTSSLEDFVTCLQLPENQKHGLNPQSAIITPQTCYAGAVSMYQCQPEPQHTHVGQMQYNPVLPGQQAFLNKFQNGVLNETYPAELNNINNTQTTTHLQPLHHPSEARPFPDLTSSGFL
Source text: U.S. Tox21 Program National Center for Advancing Translational Sciences [NCATS] NIH Chemical Genomics Center [NCGC] U.S. Environmental Protection Agency [EPA] National Institutes of Environmental Health Sciences [NIEHS] National Toxicology Program [NTP] U.S. Food and Drug Administration [FDA] Tox21 Assay overview: The Aryl hydrocarbon Receptor (AhR), a member of the family of basic helix-loop-helix transcription factors, is crucial to adaptive responses to environmental changes. AhR mediates cellular responses to environmental pollutants such as aromatic hydrocarbons through induction of phase I and II enzymes but also interacts with other nuclear receptor signaling pathways. A cell based HepG2-AhR-luc assay (HG2L7.5c1 cell line, developed by Dr. Michael S. Denison, University of California at Davis, was used to assess the activation of AhR. HepG2 (human hepatocellular carcinoma) cells were stably transfected with an Ah receptor-responsive firefly luciferase reporter gene plasmid containing 20 dioxin responsive elements and luciferase reporter gene. Increased luciferase activity can be used to identify the compounds that induce AhR activation.
Tox21 Assay Protocol Summary: 4000 cells in 5 uL/well were dispensed into white wall/solid bottom 1536-well plates using a Multidrop Combi (Thermo Fisher Scientific Inc., Waltham, MA) dispenser. After the assay plates were incubated at 37C for 5 h, 23 nL of compound or DMSO vehicle was transferred to the assay plates by a pintool station (Kalypsys, San Diego, CA). The plates were incubated at 37C for 24 hr. After 1 ul/well of CellTiter-Fluor reagent (Promega, Madison, WI) was added into the assay plates using a Flying Reagent Dispenser (FRD) (Aurora Discovery, CA), the assay plates were incubated at 37C for 30 min. The fluorescence intensity in the plates was measured using a ViewLux plate reader (PerkinElmer, Shelton, CT), followed by the addition of 4 uL of ONE-Glo Luciferase Assay reagent (Promega) using an FRD (Aurora Discovery). After the assay plates were incubated at room temperature for 30 min, luminescence intensity was measured using a ViewLux plate reader (Perkin Elmer).
On the % scale 0 is the no-effect control and ±100 the full control effect; potency means the concentration at half of the fitted maximal effect.

Structure (SMILES)	activation	Potency
CCOc1ccc(C(C)(C)COCc2cccc(Oc3ccccc3)c2)cc1	-0.313%	
COC1=CC(=O)O[C@@H](CCc2ccccc2)C1	1.16% [at 95 µM]	
COC(=O)C(Cl)C(=O)OC	-1.56%	
CCC(Br)(CC)C(=O)NC(N)=O	-0.387%	
Cl/C=C\C[N+]12CN3CN(CN(C3)C1)C2	0.667%	
CCCCOC(=O)c1ccccc1C(=O)OCc1ccccc1	-0.209%	
CCCN(CC1CC1)c1c([N+](=O)[O-])cc(C(F)(F)F)cc1[N+](=O)[O-]	0.0109%	
CCCCCCCCOC(=O)c1ccc(C(=O)OCCCCCCCC)c(C(=O)OCCCCCCCC)c1	3.14% [at 95 µM]	
CC(C)(Cl)[N+](=O)[O-]	-0.594% [at 95 µM]	
O=Cc1ccc2c(c1)OCO2	-0.361%	
CC[C@H]1C[C@H]2[C@@H]3CCC4=CC(=O)CC[C@@H]4[C@H]3CC[C@]2(C)[C@H]1O	2.96%	
O=C(Nc1ccccc1)Nc1cnns1		15.3 µM (active)
BrCC(Br)C1CCC(Br)C(Br)C1 (stereo not given)	-1.7%	
CCC(C)(NC(=O)c1cc(Cl)c(C)c(Cl)c1)C(=O)CCl (stereo not given)	-0.421% [at 95 µM]	
NS(=O)(=O)C(F)(F)C(F)(F)C(F)(F)C(F)(F)C(F)(F)C(F)(F)C(F)(F)C(F)(F)F	-0.665%	
O=C(O)c1ccccc1C(=O)Nc1cccc2ccccc12		13.7 µM (active)
Cc1ccccc1CCl	-0.551%	
NC(=O)C(Cl)(Cl)Cl	-0.549% [at 95 µM]	
c1ccc(C2CC2)c(OCC2=NCCN2)c1	7.01%	
O=C(CBr)OCc1ccccc1	-0.561%	

Structure (SMILES)	activation	Potency
CC(C)=CCOc1c2occc2cc2ccc(=O)oc12		3.76 µM (active)
O=C1C(Cl)C(CCl)CN1c1cccc(C(F)(F)F)c1 (stereo not given)		48.6 µM (active)
CC(C)(OO)c1ccccc1	0.985%	
C=CC(=O)OC	1.26% [at 95 µM]	
c1ccc(CN2CCNCC2)cc1	0.473% [at 260 µM]	
CC(Cl)C(C)Cl (stereo not given)	-1.95%	
O=C(O)C1(c2ccc3c(c2)OC[C@H](Cc2ccc(-c4ccccc4)cc2)[C@H]3O)CCCC1	-0.019%	
COP(=S)(Oc1cc(Cl)c(Br)cc1Cl)c1ccccc1 (stereo not given)		27.3 µM (active)
CCCN(CCCl)c1c([N+](=O)[O-])cc(C(F)(F)F)cc1[N+](=O)[O-]	-1.23%	
C=CC(=O)OC(C)(C)C	-1.53%	
C=C(C#N)CCC#N	-0.11%	
CC(Cl)Cl	-0.0782%	
Cc1c(F)c(F)c(COC(=O)C2C(/C=C(\Cl)C(F)(F)F)C2(C)C)c(F)c1F (stereo not given)	-0.508%	
CCCCN(N=O)C(=N)N[N+](=O)[O-]	2.88% [at 95 µM]	
C=CC(C)=O	1.32%	
O=C(N[C@H](c1ccccc1)[C@@H]1CN2CCC1CC2)c1c(Cl)ccc(C(F)(F)F)c1Cl	-3.33% [at 95 µM]	
CC(C)(C)C(O)C(Oc1ccc(Cl)cc1)n1cncn1 (stereo not given)		18.6 µM (active)
Nc1ccc(N=Nc2ccc(-c3ccc(N=Nc4c(S(=O)(=O)O)cc5cc(S(=O)(=O)O)c(N=Nc6ccccc6)c(O)c5c4N)cc3)cc2)c(N)c1		5.56 µM (active)
CCC(Cl)CCl (stereo not given)	4.85% [at 95 µM]	
CCCCN=C=O	5.18%	
